In article PMC12136788 one finds binding signal data, which are given here for 14 molecules.

T1: UNK ZnF1-3 (human, UniProt Q9C0B0 31-174)
T1 sequence: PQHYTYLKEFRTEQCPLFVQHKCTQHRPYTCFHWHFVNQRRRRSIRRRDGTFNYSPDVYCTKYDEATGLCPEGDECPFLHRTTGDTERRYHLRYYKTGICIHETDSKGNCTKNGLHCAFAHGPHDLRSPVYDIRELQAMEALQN

B1: 1003750_1005305_5821_CDS_ENSG00000060237_ENST00000535572|human|control|control (ssRNA)
RNA: GGGAGUUCUACAGUCCGACGAUCAUGAACAGACUUUGCAUCUUCUGACUUAUUUUUACCCUCUUUCUGGGCACCGUCUGCUGCAACAGAAACCUGAAAUCGUCCCAUCUUAAAAACACCAGCUCCUGAACUAGUUGCUAGGACCAACAGAGGAUUGAGCAUCA
B2: 9430860_9430980_9933_3pUTR_ENSMUSG00000040209_ENSMUST00000041124|mouse|control|control (ssRNA)
RNA: GGGAGUUCUACAGUCCGACGAUCUUUAAAAAGAACCAACUACUAUUUGACUCUAACCCAAUCCUUCAGUAUCUGGUAUGCGCUUUGUUUUUUCCCUUGCUAACACUAGGCCCUUUCUGUGCACUGCCAGCCAAGCACAGGCAGCAACAGAGGAUUGAGCAUCA
B3: 93812015_93812135_631_5pUTR_ENSG00000117505_ENST00000370272|human|control|control (ssRNA)
RNA: GGGAGUUCUACAGUCCGACGAUCGAUUUCUCAAAAAGUCGCCCUCGGAGAGUGAUCCCGGGGGGUGCUUUGCGAAGAGGGUGCAGAAAAUGAACGGAGGAGCAGCUGGCUUGAGGGCUGGGAACACUCGCGUGUGUGAGAGAUCAACAGAGGAUUGAGCAUCA
B4: chr5:128448638:128448639:+_ENSG00000066583_ENST00000173527|hu_mus|hu_hu_hu_mus_False|28_28 (ssRNA)
RNA: GGGAGUUCUACAGUCCGACGAUCGGCACUCGCCUUAAUUAGGUUCUGAAUUUCCUUGAACUUCGGGUGGUCUUUGUCAGCCACCAGCUGUAGGAGGACAGCCUCACUCGUGGUCACGAUGAUCCCAGUGCGGGCAAGACGCUCCAACAGAGGAUUGAGCAUCA
B5: chr4:103718443:103718444:-_ENSG00000109332_ENST00000394803|perfect_dup|FALSE|FALSE (ssRNA)
RNA: GGGAGUUCUACAGUCCGACGAUCAAAGCUGGAAGAACUUAAGUCUUCUCAGAUGAGCAUGUGAAUGAAUGGAGGGAGGUAAACAAAAAAUAAAAUUAAAAAAGAUGAGGUCUGAUAGGGGAGCAGCCGGAUAAGAAAAUCAAACAACAGAGGAUUGAGCAUCA
B6: chr10:60895279:60895280:-_ENSMUSG00000020091_ENSMUST00000020288|mus_mus|FALSE|FALSE (ssRNA)
RNA: GGGAGUUCUACAGUCCGACGAUCACUGGAAGAUGUUUUGUUAAAAAAGUUGUAGUUCAAAAUUGUACUGAAAACUUAUCUAAAAAUAGGUCUGUAGUCAUCUUAAAAAUAAAAGGUCUCUCCUCUGAUAAGGAGAGACUGAUACAACAGAGGAUUGAGCAUCA
B7: chr6:48548902:48548903:+_ENSMUSG00000052751_ENSMUST00000163452|mus_mus|FALSE|FALSE (ssRNA)
RNA: GGGAGUUCUACAGUCCGACGAUCAAGGAACAAAACAAGACCCAGUAGGCAGAAGUCAUAGGAAAGCAGAAUCCAAUCACUAUAAGUAAGAAAUGUCUAACAAUUAGACUCGCCCUACGAUAGAAGUAGUGCCUUCUGGAGGUACAACAGAGGAUUGAGCAUCA
B8: 176792147_176792267_4022_3pUTR_ENSG00000144320_ENST00000272748|human|control|control (ssRNA)
RNA: GGGAGUUCUACAGUCCGACGAUCACAUGAUAGGGAGUAAAAGGCAGAGGCCAGCUUCAGAUGGGGAGUUUGGGAAGGCAUCUCUCUGAGGAGGCAAAAUUUAAGCUGAAAUCUGAGGCAGGAAAGGGCAUGGUCAGAGAACUGCAACAGAGGAUUGAGCAUCA
B9: chr15:12740188:12740189:-_ENSMUSG00000022195_ENSMUST00000057256|mus_hu|FALSE|FALSE (ssRNA)
RNA: GGGAGUUCUACAGUCCGACGAUCAUAAAUGAAGUAUGAAUGAAUCUCAUACAGCUCAACAGACCUGGGGGAAAAGUGAAGACAAACAAACAAACAAACAAAAAAAAAAACAAAACCCUAAAAAAUACUUAAGGAAGACAGAUACAACAGAGGAUUGAGCAUCA
B10: chr2:47635579:47635580:+_ENSG00000095002_ENST00000543555|hu_hu|motif|central (ssRNA)
RNA: GGGAGUUCUACAGUCCGACGAUCACUCUAUACUGACGAACCAGAAGAAGAUCUUUUACAAAAGAUUCAAAAUUCAUUUUACGGAGCACAACACUCUGCAGAUUCUUUGCUCCUGCCGGCCCCAUGUACUUGAUCACCCCCUGGCAACAGAGGAUUGAGCAUCA
B11: chr9:15453159:15453160:+_ENSG00000164975_ENST00000490969|hu_hu|FALSE|FALSE (ssRNA)
RNA: GGGAGUUCUACAGUCCGACGAUCAUGAUGCACAAGCCUUAUGUCAGUAAUGACAAUGACAUGUUCACAGUCUCCCUGAUGACAGUAUAAGUAAGGAAAACCCAGUUUAAUACACAAGUCAUUGAAGGUGAAAUCUUCCAUUCUCAACAGAGGAUUGAGCAUCA
B12: chr4:117881997:117881998:-_ENSMUSG00000033295_ENSMUST00000150096|mus_hu|FALSE|FALSE (ssRNA)
RNA: GGGAGUUCUACAGUCCGACGAUCCAGAAGUCAUACAAAAUAAGGAUCCAAAGUGAACUCAAGAAAAAAAAAAACAAAACAAAAUAAACCCCAACCCCUACAGUGGCCCAUUCUGCAGAUACGGAUUCGCGAAAGGAAAAAUCACAACAGAGGAUUGAGCAUCA
B13: 54500970_54501090_1431_3pUTR_ENSMUSG00000039156_ENSMUST00000071083|mouse|control|control (ssRNA)
RNA: GGGAGUUCUACAGUCCGACGAUCAGCUGCAUCUCAGCAUUUUGCCUCUUAAUAUUGUAGUACUGUACUUCAACUUCGUGUGUUAGCUGAAGCCAUUUCUGUAGUGCGUCAGGGACAGACCAGCUGCUUCUCAGUUCAAACUCCCAACAGAGGAUUGAGCAUCA
B14: chr2:217001844:217001845:+_ENSG00000079246_ENST00000392132|hu_hu|hu_hu_hu_mus_False|18_28 (ssRNA)
RNA: GGGAGUUCUACAGUCCGACGAUCACCAACUUGAGGAUUAGAUCUUUUGUCAUAAGCAUAUCGGACGAUGGCGACCAUGUUUAACUCAUCCAAAGCAUGAACGAGAGAGGAAAGUGCAACUGCAGCUGCCUCAUCAUCCUUUGCCAACAGAGGAUUGAGCAUCA

The full ranking holds about 24,000 sequences; the median of “enrichment r” is about 0.99, and the highest 2% start at about 3.7. This excerpt belongs to a sample that is enriched for the highest values.

In this assay the target is T1, UNK ZnF1-3. Briefly: nsRBNS (natural sequence RNA bind-n-seq); RBNS binding buffer (assumed for nsRBNS): 25 mM Tris pH 7.5, 150 mM KCl, 3 mM MgCl2, 0.01% Triton X-100, 500 ug/ml BSA, 20 U/ml SUPERase-In, 4 C; UNK is unkempt and MSI1 is Musashi-1; names of the RNAs are library labels; protein concentration not given here; high values mean tight binding.
With B1, the binding signal amounted to 1.34 enrichment R. On to B2, for which the binding signal was found to be 0.957 enrichment R.

B3 displayed a binding signal of 1.73 enrichment R. To B4 belongs 0.734 enrichment R; to B5, 21.1 enrichment R. To B6 belongs 0.617 enrichment R.

The molecule B7 displayed a binding signal of 2.2 enrichment R. To B8 belongs 3.56 enrichment R. To B9 belongs 6.86 enrichment R; to B10, 1.41 enrichment R; to B11, 1.02 enrichment R.

B12 returned a binding signal of 7.45 enrichment R. To B13 belongs 1.01 enrichment R. To B14 belongs 1.42 enrichment R.
